The source made the active and inactive calls. Rule for the calls: active = hit-call score of the fitted dose curve at least 0.9, where 1 is the maximum; inactive = score below 0.9.
Legend:
Details in all cases: mRNA level, 48 h; actives raise or lower the signal
[1] = read-out: JUN Transcription Factor, JUN (gene 3725); assay: LTEA_HepaRG_JUN: Life Technologies and Expression Analysis (LTEA) Assay for JUN Transcription Factor using HepaRG (AID 2283513)
How it was run: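 Read-out is JUN transcript level by TaqMan qRT-PCR, normalized to ACTB, GAPDH and POLR2A, after 48 h chemical treatment of HepaRG cells. Concentration-response spanned eight half-log points up to 100 uM in 0.5% DMSO.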

[2] = read-out: Lipoprotein lipase (LPL), LPL (gene 4023); assay: LTEA_HepaRG_LPL: Life Technologies and Expression Analysis (LTEA) Assay for Lipoprotein lipase (LPL) using HepaRG (AID 2283515)
How it was run: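 HepaRG, 48 h exposure, 8-pt half-log dilutions from 100 uM, 0.5% DMSO vehicle, duplicates; qRT-PCR (Fluidigm array) of LPL mRNA vs housekeeping genes; bidirectional curve fit relative to DMSO baseline.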

[3] = read-out: MicroRNA 122 (MIR122), gene 406906; assay: LTEA_HepaRG_MIR122: Life Technologies and Expression Analysis (LTEA) Assay for MicroRNA 122 (MIR122) using HepaRG (AID 2283516); note: the transcript read is the microRNA miR-122
How it was run: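 Human liver HepaRG cultures receive test chemicals for 48 h at eight half-log concentrations from 100 uM. Expression is quantified by qRT-PCR with ACTB/GAPDH/POLR2A normalization and fitted bidirectionally against 0.5% DMSO.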

[4] = read-out: matrix metalloproteinase-10 (MMP10), MMP10 (gene 4319); assay: LTEA_HepaRG_MMP10: Life Technologies and Expression Analysis (LTEA) Assay for matrix metalloproteinase-10 (MMP10) using HepaRG (AID 2283517)
How it was run: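 Transcript levels come from Fluidigm qRT-PCR normalized to three housekeeping genes, with curves fitted bidirectionally against 0.5% DMSO. Human HepaRG cells were dosed for 48 hours at concentrations up to 100 uM.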

[5] = read-out: MYC, MYC (gene 4609); assay: LTEA_HepaRG_MYC: Life Technologies and Expression Analysis (LTEA) Assay for MYC using HepaRG (AID 2283518)
How it was run: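 qRT-PCR read-out of MYC transcript (Fluidigm TaqMan, housekeeping-normalized) after 48 h chemical exposure of HepaRG cells; eight concentrations, top 100 uM, half-log steps. Bidirectional curve fitting against 0.5% DMSO vehicle baseline.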

[6] = read-out: matrix metalloproteinase-3 (MMP3), MMP3 (gene 4314); assay: LTEA_HepaRG_MMP3: Life Technologies and Expression Analysis (LTEA) Assay for matrix metalloproteinase-3 (MMP3) using HepaRG (AID 2283519)
How it was run: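 qRT-PCR read-out of MMP3 mRNA (normalised to three housekeeping genes) in HepaRG liver cells after 48 h chemical exposure; 8-point half-log series, top 100 uM, 0.5% DMSO vehicle. Bidirectional curve fitting against DMSO baseline.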

[7] = read-out: Paternally Expressed 10 (PEG10), PEG10 (gene 23089); assay: LTEA_HepaRG_PEG10: Life Technologies and Expression Analysis (LTEA) Assay for Paternally Expressed 10 (PEG10) using HepaRG (AID 2283520);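 for AC50: differentiated HepaRG human liver cells in serum-free induction medium with 0.5% DMSO; PEG10 transcript by qRT-PCR normalised to ACTB GAPDH and POLR2A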
How it was run: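 Human HepaRG cultures are dosed for 48 h across an eight-point half-log series starting at 100 uM, with 0.5% DMSO as vehicle and baseline. Gain or loss of PEG10 transcript is measured by qRT-PCR and fitted in both directions.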

[8] = read-out: Nuclear factor NF-kappa-B p105 subunit (Homo sapiens) (UniProt P19838); assay: LTEA_HepaRG_NFKB1: Life Technologies and Expression Analysis (LTEA) Assay for Nuclear Factor Kappa B Subunit 1 (NFKB1) using HepaRG (AID 2283521);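 note: differentiated human HepaRG liver cells in serum-free induction medium; TaqMan qRT-PCR transcript normalised to ACTB GAPDH and POLR2A housekeeping genes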
How it was run: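 HepaRG, 48 h exposure; 8-pt half-log series from 100 uM in 0.5% DMSO; duplicates. Readout: NFKB1 mRNA by qRT-PCR (Fluidigm arrays), housekeeping-normalized. Gain/loss fit vs DMSO baseline.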

[9] = read-out: Protein phosphatase 2A (PPP2R4), PTPA (gene 5524); assay: LTEA_HepaRG_PPP2R4: Life Technologies and Expression Analysis (LTEA) Assay for Protein phosphatase 2A (PPP2R4) using HepaRG (AID 2283522)
How it was run: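 Cells were plated, cultured 48 h, switched to serum-free induction medium, then dosed for 48 h (8 points, max 100 uM, 0.5% DMSO). RNA was isolated and PPP2R4 expression measured by TaqMan qRT-PCR.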

[10] = read-out: Phosphatase and tensin (PTEN), PTEN (gene 5728); assay: LTEA_HepaRG_PTEN: Life Technologies and Expression Analysis (LTEA) Assay for Phosphatase and tensin (PTEN) using HepaRG (AID 2283523)
How it was run: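 HepaRG, 48 h exposure, 8-pt half-log series from 100 uM top, 0.5% DMSO vehicle, duplicates. Readout: Fluidigm qRT-PCR of PTEN transcript; housekeeping normalization (ACTB, GAPDH, POLR2A). Gain or loss fitted relative to DMSO baseline.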

[11] = read-out: solute carrier (SLC22A1), SLC22A1 (gene 6580); assay: LTEA_HepaRG_SLC22A1: Life Technologies and Expression Analysis (LTEA) Assay for solute carrier (SLC22A1) using HepaRG (AID 2283524);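 for AC50: differentiated human HepaRG liver cells in serum-free induction medium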
How it was run: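 qRT-PCR readout (TaqMan, Fluidigm arrays) of SLC22A1 transcript, normalized to three housekeeping genes; bidirectional curve fit relative to 0.5% DMSO vehicle. Differentiated human HepaRG cells, 48 h chemical exposure, top concentration 100 uM, half-log steps, eight points.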

[12] = read-out: Pyruvate Dehydrogenase Kinase 4 (PDK4), PDK4 (gene 5166); assay: LTEA_HepaRG_PDK4: Life Technologies and Expression Analysis (LTEA) Assay for Pyruvate Dehydrogenase Kinase 4 (PDK4) using HepaRG (AID 2283525)
How it was run: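 HepaRG (human liver line), 48 h chemical exposure, 8-pt half-log CRC top 100 uM, 0.5% DMSO vehicle, duplicates. Readout: TaqMan qRT-PCR of PDK4 mRNA, housekeeping-normalized; gain/loss fit relative to DMSO baseline.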

[13] = read-out: NAD(P)H dehydrogenase [quinone] 1 (NQO1), NQO1 (gene 1728); assay: LTEA_HepaRG_NQO1: Life Technologies and Expression Analysis (LTEA) Assay for NAD(P)H dehydrogenase [quinone] 1 (NQO1) using HepaRG (AID 2283526)
How it was run: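 Transcript induction or suppression is quantified by qRT-PCR in human HepaRG liver cells dosed for 48 hours. Eight half-log concentrations topping at 100 uM are used, with 0.5% DMSO as vehicle and baseline.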

[14] = read-out: Nuclear factor erythroid 2-related factor 2 (Homo sapiens) (UniProt Q16236); assay: LTEA_HepaRG_NFE2L2: Life Technologies and Expression Analysis (LTEA) Assay for Nuclear factor erythroid 2-related factor 2 (NFE2L2) Transcription Factor using HepaRG (AID 2283527)
How it was run: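 HepaRG, 48 h dosing, 8-pt half-log series from 100 uM in 0.5% DMSO, duplicates. Read-out: NFE2L2 mRNA by qRT-PCR (ACTB/GAPDH/POLR2A normalization). Bidirectional curve fit vs DMSO baseline.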

[15] = read-out: succinate dehydrogenase complex iron sulfur subunit B (SDHB), SDHB (gene 6390); assay: LTEA_HepaRG_SDHB: Life Technologies and Expression Analysis (LTEA) Assay for succinate dehydrogenase complex iron sulfur subunit B (SDHB) using HepaRG (AID 2283528)
How it was run: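 Readout is SDHB transcript level by qRT-PCR, normalised to three housekeeping genes and fitted bidirectionally against 0.5% DMSO vehicle. Human HepaRG cells were treated for 48 h at up to 100 uM.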

[16] = read-out: Signal transducer and activator of transcription 3 (Homo sapiens) (UniProt P40763); assay: LTEA_HepaRG_STAT3: Life Technologies and Expression Analysis (LTEA) Assay for Signal transducer and activator of transcription (STAT3) using HepaRG (AID 2283529)
How it was run: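 HepaRG, 48 h exposure, 8-pt half-log series (top 100 uM), 0.5% DMSO vehicle, duplicates. Readout: STAT3 transcript by Fluidigm qRT-PCR, housekeeping-normalized; bidirectional fit vs DMSO baseline.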

[17] = read-out: solute carrier (SLCO1B1), SLCO1B1 (gene 10599); assay: LTEA_HepaRG_SLCO1B1: Life Technologies and Expression Analysis (LTEA) Assay for solute carrier (SLCO1B1) using HepaRG (AID 2283530)
How it was run: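 SLCO1B1 transcript read by qRT-PCR (Fluidigm arrays), normalized to three housekeeping genes, after 48 h chemical exposure of HepaRG cells; bidirectional concentration-response fitting versus 0.5% DMSO baseline. Eight-point half-log series, maximum 100 uM.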

[18] = read-out: sulfotransferase 2A1 (SULT2A1), SULT2A1 (gene 6822); assay: LTEA_HepaRG_SULT2A1: Life Technologies and Expression Analysis (LTEA) Assay for sulfotransferase 2A1 (SULT2A1) using HepaRG (AID 2283531)
How it was run: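 HepaRG, 48 h chemical exposure, 8-pt half-log curve from 100 uM in 0.5% DMSO, duplicates. Readout: TaqMan qRT-PCR of SULT2A1 mRNA, housekeeping-normalized. Bidirectional fit vs DMSO baseline.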

[19] = read-out: Transforming Growth Factor (TGFA), TGFA (gene 7039); assay: LTEA_HepaRG_TGFA: Life Technologies and Expression Analysis (LTEA) Assay for Transforming Growth Factor (TGFA) using HepaRG (AID 2283532)
How it was run: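 qRT-PCR read-out of TGFA transcript, normalized to three housekeeping genes, fitted bidirectionally against 0.5% DMSO baseline. Human HepaRG cultures received chemicals for 48 h at eight half-log concentrations, top 100 uM.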

[20] = read-out: Lipase C (LIPC), LIPC (gene 3990); assay: LTEA_HepaRG_LIPC: Life Technologies and Expression Analysis (LTEA) Assay for Lipase C (LIPC) using HepaRG (AID 2283514)
How it was run: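 HepaRG, 48 h exposure, 8-pt half-log series from 100 uM in 0.5% DMSO, duplicates. Readout: LIPC mRNA by Fluidigm qRT-PCR, housekeeping-normalized (ACTB/GAPDH/POLR2A). Gain or loss fitted bidirectionally against DMSO baseline.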

Measured: AC50

Chain of Nuclear factor erythroid 2-related factor 2 (Homo sapiens) (Q16236 whole entry, looked up): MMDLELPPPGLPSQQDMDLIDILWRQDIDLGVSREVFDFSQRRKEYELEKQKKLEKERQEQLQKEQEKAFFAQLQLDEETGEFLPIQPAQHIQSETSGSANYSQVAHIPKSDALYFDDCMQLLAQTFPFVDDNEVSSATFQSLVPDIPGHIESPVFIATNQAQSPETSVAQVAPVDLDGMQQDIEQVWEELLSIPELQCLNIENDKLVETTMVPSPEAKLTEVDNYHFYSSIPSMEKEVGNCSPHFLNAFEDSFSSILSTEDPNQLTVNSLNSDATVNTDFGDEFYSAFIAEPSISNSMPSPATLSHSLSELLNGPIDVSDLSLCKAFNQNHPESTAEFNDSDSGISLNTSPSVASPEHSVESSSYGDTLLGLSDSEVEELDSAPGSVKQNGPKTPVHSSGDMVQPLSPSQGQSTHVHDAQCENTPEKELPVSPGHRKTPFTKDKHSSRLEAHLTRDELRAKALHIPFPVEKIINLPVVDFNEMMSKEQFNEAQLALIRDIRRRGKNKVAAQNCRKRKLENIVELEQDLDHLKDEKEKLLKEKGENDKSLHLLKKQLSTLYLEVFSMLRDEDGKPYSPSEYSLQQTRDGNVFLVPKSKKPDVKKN
Chain of Signal transducer and activator of transcription 3 (Homo sapiens) (P40763 whole entry, looked up): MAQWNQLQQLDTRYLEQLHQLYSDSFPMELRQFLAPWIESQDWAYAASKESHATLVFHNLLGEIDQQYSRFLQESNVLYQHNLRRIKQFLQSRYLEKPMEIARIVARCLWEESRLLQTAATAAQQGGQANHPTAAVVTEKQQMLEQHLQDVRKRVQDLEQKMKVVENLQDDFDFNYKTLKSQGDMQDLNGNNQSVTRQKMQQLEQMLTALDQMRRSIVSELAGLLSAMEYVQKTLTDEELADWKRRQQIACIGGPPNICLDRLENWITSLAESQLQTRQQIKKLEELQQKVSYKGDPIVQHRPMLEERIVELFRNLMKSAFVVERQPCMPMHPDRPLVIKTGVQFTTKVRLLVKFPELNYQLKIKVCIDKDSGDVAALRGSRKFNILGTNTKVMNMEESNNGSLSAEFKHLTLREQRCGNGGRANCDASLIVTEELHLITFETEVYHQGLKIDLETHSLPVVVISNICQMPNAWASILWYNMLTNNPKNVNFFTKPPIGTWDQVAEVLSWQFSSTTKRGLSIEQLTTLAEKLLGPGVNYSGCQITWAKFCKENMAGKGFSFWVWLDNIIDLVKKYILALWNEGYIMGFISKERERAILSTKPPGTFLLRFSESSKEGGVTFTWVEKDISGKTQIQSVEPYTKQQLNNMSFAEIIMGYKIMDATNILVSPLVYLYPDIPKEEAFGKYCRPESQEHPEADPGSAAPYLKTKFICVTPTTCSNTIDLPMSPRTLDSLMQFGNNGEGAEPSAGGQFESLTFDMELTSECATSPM
Chain of Nuclear factor NF-kappa-B p105 subunit (Homo sapiens) (P19838 whole entry, looked up): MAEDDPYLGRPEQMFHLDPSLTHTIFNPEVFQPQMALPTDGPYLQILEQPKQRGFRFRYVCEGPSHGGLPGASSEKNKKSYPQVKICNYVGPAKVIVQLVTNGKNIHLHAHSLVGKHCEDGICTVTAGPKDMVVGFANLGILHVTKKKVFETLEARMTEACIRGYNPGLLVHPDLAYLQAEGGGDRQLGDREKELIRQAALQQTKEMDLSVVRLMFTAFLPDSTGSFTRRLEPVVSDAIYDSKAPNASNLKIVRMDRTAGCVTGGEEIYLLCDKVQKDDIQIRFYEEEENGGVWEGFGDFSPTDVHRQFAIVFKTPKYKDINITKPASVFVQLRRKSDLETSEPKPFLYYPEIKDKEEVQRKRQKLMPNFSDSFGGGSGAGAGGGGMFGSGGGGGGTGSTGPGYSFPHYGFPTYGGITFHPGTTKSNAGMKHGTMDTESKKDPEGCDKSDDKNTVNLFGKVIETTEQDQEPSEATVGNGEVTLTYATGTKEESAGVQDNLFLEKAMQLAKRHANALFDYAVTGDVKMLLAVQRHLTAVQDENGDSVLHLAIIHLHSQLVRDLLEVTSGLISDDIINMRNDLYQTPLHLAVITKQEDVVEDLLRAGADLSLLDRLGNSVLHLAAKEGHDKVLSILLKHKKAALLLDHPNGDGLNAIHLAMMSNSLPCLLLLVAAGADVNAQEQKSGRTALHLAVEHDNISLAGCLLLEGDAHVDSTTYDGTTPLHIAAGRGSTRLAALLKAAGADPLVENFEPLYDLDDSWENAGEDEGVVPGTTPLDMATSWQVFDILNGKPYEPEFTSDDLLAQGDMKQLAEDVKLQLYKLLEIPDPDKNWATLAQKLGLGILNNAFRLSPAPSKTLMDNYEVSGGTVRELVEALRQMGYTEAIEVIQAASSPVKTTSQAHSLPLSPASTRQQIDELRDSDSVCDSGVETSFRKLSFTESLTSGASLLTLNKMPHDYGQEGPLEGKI

O=C(NS(=O)(=O)/C=C/c1ccccc1)c1ccc(F)cc1Cl
active: [7] 21.3 µM | [12] 26.4 µM
not listed: [20]
inactive: all other assays above

CC(C)(O)c1coc(S(=O)(=O)NC(=O)Nc2c3c(cc4c2CCC4)CCC3)c1
active: [7] 50 µM
not listed: [20]
inactive: all other assays above

C[C@](N)(Cc1ccc(O)c(O)c1)C(=O)O
not listed: [20]
inactive: all other assays above

O=C(O)c1cccc(N(Cc2cccnc2)c2ccc(OC(F)F)c(OC(F)F)c2)c1
active: [4] 91.7 µM | [6] 80.4 µM | [7] 50 µM | [12] 50 µM
not listed: [8] | [16]
inactive: all other assays above

CCOc1cccc(-n2cc(C(=O)N3CCN(c4cc(C(=O)O)c5ccccc5c4)CC3)nc2-c2ccc(C)cc2)c1
active: [2] 87.1 µM | [3] 30.4 µM | [7] 33.2 µM | [9] 86.4 µM | [10] 79.2 µM | [11] 29.9 µM | [12] 89.3 µM | [13] 78.4 µM | [15] 82.3 µM | [16] 50 µM | [17] 37.4 µM | [18] 35.7 µM | [19] 88.7 µM
inactive: [1] | [4] | [5] | [6] | [8] | [14]

CC(C)CCCCCCOC(=O)c1ccc(C(=O)OCCCCCCC(C)C)c(C(=O)OCCCCCCC(C)C)c1
not listed: [8]
inactive: all other assays above

CCn1nc(Cc2ccccc2)cc1C1CCN(C[C@H]2C[C@H](N(C)[C@@H](C(=O)O)C(C)C)C[C@@H]2c2cccc(F)c2)CC1
active: [2] 50 µM | [11] 12.4 µM
not listed: [8]
inactive: all other assays above

CCOC(=O)CC(CC(=O)OCC)(OC(C)=O)C(=O)OCC
not listed: [8]
inactive: all other assays above

CCc1cc(SCc2sc(-c3ccc(C(F)(F)F)cc3)nc2CN2CCN(c3ccc(OC)cc3)CC2)ccc1OCC(=O)O
inactive: [6]
active: [1] 88.8 µM | [20] 7.95 µM | [2] 27.9 µM | [3] 93.4 µM | [4] 7.31 µM | [5] 7.43 µM | [7] 93.6 µM | [9] 22.4 µM | [10] 24.6 µM | [11] 8.47 µM | [12] 92.2 µM | [13] 8.39 µM | [14] 91.8 µM | [15] 93.7 µM | [16] 93.3 µM | [17] 7.63 µM | [18] 5.72 µM | [19] 6.99 µM

CC(C)CCCCCCCOC(=O)CCCCC(=O)OCCCCCCCC(C)C
not listed: [20]
inactive: all other assays above

CCCCCCCCCCCCc1ccccc1
not listed: [20]
inactive: all other assays above

CCC(C)(C)C(=O)O[C@H]1C[C@@H](C)C=C2C=C[C@H](C)[C@H](CC[C@@H]3C[C@@H](O)CC(=O)O3)[C@H]21
not listed: [8]
inactive: all other assays above
